# Screening data (PubChem)
# Pf growth 96h: P. falciparum growth inhibition at 96 hours | P. falciparum luciferase reporter growth, 96 h | Potency, µM (highest dose often 28.7 µM), for inactives: at the top dose activity change, negative = inhibition, hits mostly inhibitors | 6.9% of 320,000 active | AID 504834; further: on the % scale 0 is the no-effect control and ±100 the full control effect
#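 Delayed-death screen, second-generation endpoint: infected erythrocytes, 2% hematocrit, 0.05% parasitemia final; 96 hours at 37 C, 5% CO2; luciferase detection reagent; luminescence decrease equals reduced growth.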
# AmpC inh detg: AmpC beta-lactamase inhibition with detergent present; P00811; AmpC hydrolysis of nitrocefin, absorbance 480 nm, 0.01% Triton; Potency, µM (doses to about 114 µM), for inactives: at the highest dose activity change, negative = inhibition, usual class: inhibitors; 0.041% of 370,000 active; AID 485294;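 further: 0% = no-compound wells and -100% = no-enzyme wells; nearly all actives have a fitted effect of over 25% in size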
# Target sequence (P00811 whole entry, looked up): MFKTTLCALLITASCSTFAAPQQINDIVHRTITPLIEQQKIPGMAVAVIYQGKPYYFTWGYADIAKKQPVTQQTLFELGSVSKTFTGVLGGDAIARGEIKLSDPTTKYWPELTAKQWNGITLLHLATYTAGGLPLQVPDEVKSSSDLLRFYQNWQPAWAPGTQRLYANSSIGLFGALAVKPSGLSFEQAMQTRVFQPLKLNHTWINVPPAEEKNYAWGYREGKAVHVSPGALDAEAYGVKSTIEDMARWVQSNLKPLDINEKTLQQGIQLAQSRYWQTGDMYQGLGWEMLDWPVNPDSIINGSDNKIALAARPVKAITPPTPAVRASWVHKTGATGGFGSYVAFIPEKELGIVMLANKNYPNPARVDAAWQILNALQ
#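 20 mM phosphate pH 7.0 + 0.01% (detergent screen) or 0.0001% Triton X-100; 5.3 nM AmpC reagent; cpd preinc 15 min RT; nitrocefin (800 uM stock) to start; A480 q20 s × 4 min; Activity was normalised to no-enzyme and no-compound control wells.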
# SARS PLP yeast: SARS-CoV PLP inhibition in yeast; S. cerevisiae expressing SARS-CoV PLpro, growth rescue; Potency, µM (top dose mostly 32.9 µM), inactives show at the highest dose activity, positive = growth rescue, most hits filed as activators; 0.19% of 330,000 active; AID 485353; calls by dose curve; further: 0% is about no effect; nearly all actives have a fitted effect of over 55% in size
# Sm TGR block: S. mansoni TGR enzyme inhibition. 3% of 360,000 active. purified TGR, DTNB reduction, TNB absorbance 405 nm. Potency, µM (titrated, usually from 114 µM), for the others: at the highest dose activity change, negative = inhibition, actives largely listed as inhibitors; further: on the % scale 0 is the no-effect control and ±100 the full control effect; nearly all actives have a fitted effect of over 60% in size
#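 Kinetic colorimetric format: TGR-catalysed, NADPH-driven DTNB reduction monitored via TNB absorbance. Enzyme dispensed at 20 nM; compound exposure 15 min at room temperature before reaction start.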
# AmpC inh no detg: blocks E. coli AmpC beta-lactamase in detergent-free assay; P00811; AmpC nitrocefin hydrolysis, absorbance 480 nm, 0.0001% Triton; Potency, µM (doses to about 57.1 µM), without a hit: at the top dose activity change, negative = inhibition, most hits filed as inhibitors; 0.52% of 330,000 active; AID 485341;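 further: plate controls were no compound for no effect and no enzyme for full effect; nearly all actives have a fitted effect of over 20% in size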
#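 20 mM phosphate pH 7.0 + 0.01% (detergent screen) or 0.0001% Triton X-100; 5.3 nM AmpC reagent; cpd preinc 15 min RT; nitrocefin (800 uM stock) to start; A480 q20 s × 4 min; Activity was normalised to no-enzyme and no-compound control wells.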
# Pf growth 48h: P. falciparum growth inhibition at 48 hours (one generation); Potency, µM (titrated, usually from 28.7 µM), for the others: at the highest dose activity change, negative = inhibition, usual class: inhibitors; P. falciparum luciferase growth in erythrocytes, 48 h; 5.9% of 310,000 active; AID 504832; further: on the % scale 0 is the no-effect control and ±100 the full control effect
#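 Here the parasites carry a stable luciferase gene and grow inside erythrocytes in Albumax-based RPMI medium with compound for one erythrocytic cycle. Activity is scored as loss of luminescent signal.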
# The depositor's hits bear a star; i = inactive; ? = inconclusive; / = no result given; [ ] = remark or other dose. The list is not random: actives were taken first. Their share in the collection is about 12%. Unless noted, the call rests on the fitted dose curve; in most records, active means well fitted curve in the direction sought with a large enough effect; inconclusive means small, poorly fitted or top-dose-only effect, or another doubt; inactive means no such curve, though single readings can be large; an effect the other way counts as inactive or inconclusive. Potency means the concentration at half of the fitted maximal effect.
SMILES,Pf growth 96h,AmpC inh detg,SARS PLP yeast,Sm TGR block,AmpC inh no detg,Pf growth 48h
COC(=O)c1ccc(-n2c(CCC(=O)O)ccc2-c2ccc(C)cc2)cc1,?,1%,1%,28µM*,-40%,10%
COc1cccc(CNC(=O)C(Cc2ccccc2)NS(=O)(=O)c2ccc3c(c2)CCN3C(C)=O)c1 (configuration not stated),/,2%,/,-3%,/,/
COc1ccccc1CN(Cc1ccco1)S(=O)(=O)c1ccc(-n2cnnn2)c(OC)c1,?,0%,0%,-18%,10%,13µM*
COc1cccc(-c2cc(C(=O)Nc3c(C)nn(Cc4ccccc4C)c3C)no2)c1,25%,2%,-23%,-26%,37%,5.2µM*
CCN(CC)c1ccc(NC(=O)c2ccco2)cc1,-17%,?,-2%,-14%,-16%,-11%
CN1CCN(CCCCC(=O)c2ccccc2)CC1,206%,?,-3%,0%,-26%,12%
Cc1ccc(CN2CCN(C3CCNCC3)C(=O)C2=O)cc1,/,18%,/,?,/,/
COc1ccc(C(=O)Nc2c(N)nc(SCC(=O)Nc3ccc(NC(C)=O)cc3)[nH]c2=O)cc1OC,10µM*,-3%,7%,-4%,58%,-25%
Cc1cc2nnc(SCC(=O)Nc3cc(S(=O)(=O)N4CCOCC4)ccc3Cl)n2c2ccccc12,7.4µM*,-1%,14%,-9%,-58%,5.2µM*
CC(=O)Nc1cc(C(C)(C)C)c(O)c(C(C)(C)C)c1,-18%,1%,-11%,?,2%,/
Cc1ccc(C(c2sc3nc(-c4ccco4)nn3c2O)N2CCN(c3ccc(F)cc3)CC2)cc1 (configuration not stated),/,3%,/,-8%,/,/
CN(Cc1ccccc1)C(=O)c1ccco1,12µM*,-6%,0%,1%,-3%,17%
COc1ccc(CNC(=O)c2cc3c(=O)n(Cc4cccs4)ccc3nc2C)cc1,/,-6%,/,-10%,/,/
Cc1ccc(C(=O)OCC(=O)c2c[nH]c3ccccc23)cc1S(=O)(=O)N1CCCCC1,?,-13%,-7%,-1%,16µM*,?
CCCCN(CC)CCNC(=O)Cn1cnc2sc(C)c(S(=O)(=O)N3CCN(c4ccccc4OC)CC3)c2c1=O,/,-6%,/,2%,/,/
O=C(NCc1ccco1)C1CC(c2ccccc2C(F)(F)F)=NO1 (configuration not stated),32%,4%,1%,20µM*,-1%,36%
O=C1CC(Cc2ccccc2)C(=O)N1Cc1ccco1 (configuration not stated),12µM*,0%,-4%,16µM*,-7%,?
Cc1csc(NC(=O)CSc2nnnn2C)n1,9.3µM*,-7%,15%,-1%,-44%,203%
Cc1ccc2nc(/C(C#N)=C/c3ccc(-c4cccc([N+](=O)[O-])c4)o3)[nH]c2c1,?,-11%,2%,-13%,11µM*,?
COc1ccc(-n2c(Cc3cccn3C)nnc2SCC(=O)Nc2ccc(C)cc2C)cc1,6%,-6%,13%,?,85%,?
CCCCCc1ccc(OCCC[n+]2ccccc2)c(CCCCC)c1,?,-7%,-4%,4%,154%,1.9µM*
NC(=O)n1c(O)c(C(=O)c2cccs2)c2cc(Cl)ccc21,-11%,/,/,/,/,-7%
CCCNC(=O)Cn1nc(C)c2c(C)n(-c3ccccc3)nc2c1=O,/,-7%,/,0%,/,/
COc1ccc(C2CC(c3ccccc3)=NN2C(=O)COC(=O)c2cc(S(=O)(=O)N3CCOCC3)ccc2F)cc1 (configuration not stated),11%,-3%,-5%,-4%,45%,-3%
CCOc1ccccc1NC(=O)Nc1cc(C(=O)NCc2ccc(C)cc2)ccc1N1CCCC1,/,14%,/,4%,/,/
SMILES,Pf growth 96h,AmpC inh detg,SARS PLP yeast,Sm TGR block,AmpC inh no detg,Pf growth 48h
CC(=O)Nn1cnc2c(c1=O)C1(CCCCC1)Cc1ccccc1-2,0%,3%,3%,-8%,63%,/
CC(C)CN(C(=O)CC1CCCC1)c1c(N)n(Cc2ccccc2)c(=O)[nH]c1=O,-1%,-7%,-1%,1%,-40%,?
O=C(NCc1cccs1)c1ccc2c(c1)N(Cc1cccc(F)c1)C(=O)c1ccccc1S2,/,5%,/,5%,/,/
O=C1C=C(c2cc(F)ccc2F)C[C@@H](c2ccc(Cl)cc2)C1,?,11%,-1%,2%,-11%,3.7µM*
CCc1ccccc1N(CC)C(=O)c1c(C)oc2ncnc(N3CCOCC3)c12,/,19%,/,3%,/,/
COc1ccc(-n2nnnc2SCC#CCO)cc1,0.47µM*,-1%,-2%,4%,-22%,-6%
O=C(CC1NCCNC1=O)Nc1ccccc1F (configuration not stated),/,2%,/,18%,/,/
CNC(=O)NC(=O)CSc1ccc(S(=O)(=O)N(C)C2CCCCC2)cn1,8%,0%,2%,-10%,-16%,?
CCOC(=O)c1c(N2C(=O)C3C4C=CC(C4)C3C2=O)sc2c1CCC(C)C2 (configuration not stated),13µM*,4%,-9%,6%,150%,1%
Cc1ccc(-c2c(C(=O)N/N=C/c3ccc4c(c3)OCO4)nnn2-c2nonc2N)cc1,?,-18%,-5%,-12%,-38%,?
COc1ccc(/C=C2\SC(=N)N(c3nccs3)C2=O)cc1OC,?,?,-40%,4%,-9%,?
CC(C)c1nc(NCC2CCCO2)c(C#N)c2c1COC(C)(C)C2 (configuration not stated),0%,-1%,-6%,-1%,42%,13µM*
Cc1ccc(NC(=O)CCn2nc(C)c(S(=O)(=O)N3CCCCC3)c2C)cc1Cl,/,4%,/,8%,/,/
COc1cccc(Nc2sc(C(=O)c3ccc(F)cc3)c(N)c2C(=O)NCc2ccc(Cl)cc2)c1,/,14%,/,-28%,/,/
O=C(Nc1cccc(-c2cn3cccnc3n2)c1)c1ccc2c(c1)OCO2,1.3µM*,1%,0%,-34%,-54%,-16%
COc1ccc(-c2nc3n(c(=O)c2C#N)CCS3)cc1OC,35%,1%,0%,-4%,-20%,29%
